Read-out in experiment [1]: serum amyloid A (SAA), SAA1 (gene 6288)
The experiment can be described thus: BSK_CASM3C_SAA: BioMAP Diversity Plus: CASM3C Assay for serum amyloid A (SAA) Biomarker Activity (AID 2283049).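 Also: SAA protein level quantified by ELISA.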 The conditions noted are these: primary human coronary artery smooth muscle cells; actives raise or lower the signal.

Experiment [2] in a line: BSK_CASM3C_SRB: Viability Assessment in the BioMAP Diversity Plus: CASM3C Assay (AID 2283050).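 Also: total protein by SRB staining as cytotoxicity measure in parallel cultures.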 To be noted: primary human coronary artery smooth muscle cells.
Read-out in experiment [3]: Thrombomodulin, THBD (gene 7056)
The experiment can be described thus: BSK_CASM3C_Thrombomodulin: BioMAP Diversity Plus: CASM3C Assay for Thrombomodulin Biomarker Activity (AID 2283051).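 Also: thrombomodulin protein level measured by ELISA 24 h after dosing.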 The conditions noted are these: primary human coronary artery smooth muscle cells; actives raise or lower the signal.

Read-out in experiment [4]: Tissue Factor, F3 (gene 2152)
The experiment can be described thus: BSK_CASM3C_TissueFactor: BioMAP Diversity Plus: CASM3C Assay for Tissue Factor Biomarker Activity (AID 2283052).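 Also: cell surface tissue factor protein level read by ELISA.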 The conditions noted are these: primary human coronary artery smooth muscle cells; actives raise or lower the signal.

Read-out in experiment [5]: Interferon-gamma inducible Protein 10 (IP10), CXCL10 (gene 3627)
Description: BSK_hDFCGF_IP10: BioMAP Diversity Plus: hDFCGF Assay for Interferon-gamma inducible Protein 10 (IP10) Biomarker Activity (AID 2283053). The conditions noted are these: primary human foreskin fibroblasts; actives raise or lower the signal. An outline of the steps: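 ELISA read-out of IP-10 (CXCL10) from primary human skin fibroblasts, 24 h after compound addition. Gain or loss of signal versus DMSO baseline, bidirectional curve fitting.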

Read-out in experiment [6]: Urokinase-type plasminogen activator receptor (uPAR), PLAUR (gene 5329)
Description: BSK_CASM3C_uPAR: BioMAP Diversity Plus: CASM3C Assay for Urokinase-type plasminogen activator receptor (uPAR) Biomarker Activity (AID 2283054).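 Also: cell-surface uPAR protein level quantified by ELISA.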 The conditions noted are these: primary human coronary artery smooth muscle cells; actives raise or lower the signal.

Read-out in experiment [7]: Vascular cell adhesion molecule 1 (VCAM1), VCAM1 (gene 7412)
The experiment can be described thus: BSK_CASM3C_VCAM1: BioMAP Diversity Plus: CASM3C Assay for Vascular cell adhesion molecule 1 (VCAM1) Biomarker Activity (AID 2283055).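 Also: VCAM-1 protein level quantified by ELISA on the cells.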 The conditions noted are these: primary human coronary artery smooth muscle cells; actives raise or lower the signal.

Read-out in experiment [8]: Collagen III, COL3A1 (gene 1281)
The experiment can be described thus: BSK_hDFCGF_CollagenIII: BioMAP Diversity Plus: hDFCGF Assay for Collagen III Biomarker Activity (AID 2283056). To be noted: primary human foreskin fibroblasts; actives raise or lower the signal. An outline of the steps:
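Response relative to DMSO, fitted in both directions, reflects ELISA-measured collagen III in human primary skin fibroblasts 24 h after compound addition.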

Read-out in experiment [9]: Epidermal growth factor receptor (EGFR), EGFR (gene 1956)
Description: BSK_hDFCGF_EGFR: BioMAP Diversity Plus: hDFCGF Assay for Epidermal growth factor receptor (EGFR) Biomarker Activity (AID 2283057). The conditions noted are these: primary human foreskin fibroblasts; actives raise or lower the signal. In a few lines: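 ELISA readout of EGFR on human dermal fibroblasts (primary foreskin cells), 24 h post-dosing; bidirectional curve fit vs DMSO baseline, gain or loss of signal scored.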

Read-out in experiment [10]: Interleukin-8 (IL8), CXCL8 (gene 3576)
Description: BSK_hDFCGF_IL8: BioMAP Diversity Plus: hDFCGF Assay for Interleukin-8 (IL8) Biomarker Activity (AID 2283058). The conditions noted are these: primary human foreskin fibroblasts; actives raise or lower the signal. An outline of the steps:
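Fibroblast monolayers (human foreskin, hDFCGF) received test chemical for 24 h before ELISA detection of IL-8; either increases or decreases relative to DMSO count as activity.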

Read-out in experiment [11]: Macrophage colony-stimulating factor (MCSF), CSF1 (gene 1435)
Description: BSK_hDFCGF_MCSF: BioMAP Diversity Plus: hDFCGF Assay for Macrophage colony-stimulating factor (MCSF) Biomarker Activity (AID 2283060). The conditions noted are these: primary human foreskin fibroblasts; actives raise or lower the signal. An outline of the steps:
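fibroblasts (human foreskin, primary), 24 h post-dose; M-CSF by ELISA; bidirectional fit, DMSO = baseline.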

Experiment [12] in a line: BSK_hDFCGF_SRB: Viability Assessment in the BioMAP Diversity Plus: hDFCGF Assay (AID 2283061).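 Also: cells exposed to compound for 24 h before the read.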 To be noted: primary human foreskin fibroblasts. In a few lines:
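SRB-based viability read on primary human skin fibroblasts at 24 h: TCA fixation, 0.1% dye, 560 nm. Gain or loss of signal is fitted against the DMSO negative control.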

Read-out in experiment [13]: TIMP metallopeptidase inhibitor 1 (TIMP1), TIMP1 (gene 7076)
Description: BSK_hDFCGF_TIMP1: BioMAP Diversity Plus: hDFCGF Assay for TIMP metallopeptidase inhibitor 1 (TIMP1) Biomarker Activity (AID 2283062). To be noted: primary human foreskin fibroblasts; actives raise or lower the signal. An outline of the steps: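 Bidirectional curve fitting against DMSO baseline yielded this endpoint, based on ELISA detection of TIMP-1 in primary human foreskin fibroblasts exposed to compound for 24 h.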

Read-out in experiment [14]: Monokine induced gamma interferon (MIG), CXCL9 (gene 4283)
Description: BSK_hDFCGF_MIG: BioMAP Diversity Plus: hDFCGF Assay for Monokine induced gamma interferon (MIG) Biomarker Activity (AID 2283063). The conditions noted are these: primary human foreskin fibroblasts; actives raise or lower the signal. In a few lines:
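Endpoint derived by bidirectional fitting relative to DMSO; MIG quantified via ELISA in primary human foreskin fibroblasts harvested 24 h after dosing.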

Read-out in experiment [15]: Matrix Metallopeptidase 1 (MMP1), MMP1 (gene 4312)
Description: BSK_hDFCGF_MMP1: BioMAP Diversity Plus: hDFCGF Assay for Matrix Metallopeptidase 1 (MMP1) Biomarker Activity (AID 2283064). The conditions noted are these: primary human foreskin fibroblasts; actives raise or lower the signal. In a few lines: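 ELISA read-out of MMP1 from human foreskin fibroblasts (primary skin cells), 24 h post-dose. Gain or loss of signal was fitted bidirectionally versus DMSO negative control; cytotoxicity was checked by SRB in parallel cultures.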

Read-out in experiment [16]: Vascular cell adhesion molecule 1 (VCAM1), VCAM1 (gene 7412)
The experiment can be described thus: BSK_hDFCGF_VCAM1: BioMAP Diversity Plus: hDFCGF Assay for Vascular cell adhesion molecule 1 (VCAM1) Biomarker Activity (AID 2283065).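 As to AC50: VCAM-1 protein level quantified by ELISA after 24 h chemical exposure.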 To be noted: primary human foreskin fibroblasts; actives raise or lower the signal. An outline of the steps: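 Measured after 24 h chemical treatment of primary human skin fibroblasts, VCAM-1 was detected by ELISA and concentration-response analysed in both directions versus DMSO vehicle.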

Read-out in experiment [17]: Plasminogen activator inhibitor-1 (PAI1), SERPINE1 (gene 5054)
Description: BSK_hDFCGF_PAI1: BioMAP Diversity Plus: hDFCGF Assay for Plasminogen activator inhibitor-1 (PAI1) Biomarker Activity (AID 2283066). The conditions noted are these: primary human foreskin fibroblasts; actives raise or lower the signal. In a few lines: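 ELISA readout of PAI-1 from primary human skin fibroblast cultures, 24 h after compound addition. Gain or loss of signal was fitted bidirectionally against DMSO baseline.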

Read-out in experiment [18]: Intercellular Adhesion Molecule 1 (ICAM1), ICAM1 (gene 3383)
Description: BSK_KF3CT_ICAM1: BioMAP Diversity Plus: KF3CT Assay for Intercellular Adhesion Molecule 1 (ICAM1) Biomarker Activity (AID 2283067). The conditions noted are these: primary human keratinocytes with fibroblasts; actives raise or lower the signal. In a few lines:
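Bidirectional curve fitting against a DMSO baseline was applied to ICAM-1 ELISA signal from primary human skin co-cultures harvested 24 h after treatment, with SRB staining of parallel wells for overt cytotoxicity.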

Read-out in experiment [19]: Interferon-gamma inducible Protein 10 (IP10), CXCL10 (gene 3627)
The experiment can be described thus: BSK_KF3CT_IP10: BioMAP Diversity Plus: KF3CT Assay for Interferon-gamma inducible Protein 10 (IP10) Biomarker Activity (AID 2283068). The conditions noted are these: primary human keratinocytes with fibroblasts; actives raise or lower the signal. An outline of the steps:
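KF3CT co-culture (keratinocytes + foreskin fibroblasts), 24 h compound, IP-10 by ELISA; bidirectional fit vs DMSO baseline.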

This note sets out measurements from PubChem BioAssay (EPA / NIEHS).

The source made the active and inactive calls. The calls were made as follows: active = hit-call score of the fitted dose curve at least 0.9, where 1 is the maximum; inactive = score below 0.9.

For `O=C(O)C(Cl)(Cl)Cl`, the outcome in experiment [1], in experiment [2], in experiment [3], in experiment [4], in [5] and in experiment [6] was inactive. The outcome in experiment [7], in experiment [8], in [9], in [10], in experiment [11] and in experiment [12] was inactive. In addition, the result in experiment [13], in experiment [14], in experiment [15], in experiment [16], in experiment [17] and in experiment [18] was inactive. Further, the outcome in experiment [19] was inactive.
For `Oc1cccc2cccnc12`, the outcome in [1], in experiment [2], in experiment [4], in [6], in experiment [7] and in experiment [10] was inactive. Also, the AC50 was 4740 nM (active) in experiment [3]; 206 nM (active) in experiment [5]; 3470 nM (active) in experiment [8]; 275 nM (active) in experiment [9]; 301 nM (active) in [11]; 564 nM (active) in experiment [12]. In addition, the AC50 in experiment [13] was 201 nM (active); in [14] it was 169 nM (active); in experiment [15], 927 nM (active); in experiment [16] it was 1030 nM (active); in experiment [17], 331 nM (active); in [18], 2140 nM (active). The AC50 in [19] is 2550 nM (active).
Turning to `CC(=O)C(Cl)C(=O)N(C)C` (stereo not drawn), the outcome in experiment [1], in experiment [2], in experiment [3], in experiment [5], in experiment [6] and in experiment [9] was inactive. Further, the outcome in experiment [10], in [12], in experiment [13], in [14], in experiment [15] and in experiment [16] was inactive. Further, the result in [17], in [18] and in experiment [19] was inactive. Also, the figures for the half-maximal activity concentration (AC50) in experiment [4], in [7] and in [8] were 7430 nM (active), 12000 nM (active) and 13800 nM (active), respectively.
On to `Nc1ncc([N+](=O)[O-])s1`, for which the outcome in experiment [1], in experiment [2], in [3], in experiment [4], in experiment [5] and in [6] was inactive. The result in experiment [7], in experiment [8], in experiment [9], in experiment [10], in experiment [11] and in experiment [12] was inactive. Besides, the result in [13], in experiment [14], in [15], in experiment [16], in [17] and in experiment [18] was inactive. The result in experiment [19] was inactive.
As for `CCSC(C)CC1CC(=O)C(C(CC)=NOC/C=C/Cl)=C(O)C1` (stereo not drawn), the result in experiment [1], in experiment [2], in experiment [3], in [4], in experiment [5] and in experiment [6] was inactive. Moreover, the result in experiment [7], in experiment [8], in [9], in [10], in experiment [11] and in experiment [12] was inactive. For the same compound, the result in [13], in [14], in experiment [15], in experiment [16], in experiment [17] and in experiment [18] was inactive. The outcome in experiment [19] was inactive.
Consider `CCOP(=S)(OCC)SCSP(=S)(OCC)OCC`, for which the outcome in experiment [1], in experiment [2], in experiment [3], in experiment [4], in experiment [6] and in experiment [7] was inactive. Further, the result in [9], in experiment [10], in experiment [11], in [12], in experiment [13] and in [14] was inactive. The outcome in [15], in [16], in experiment [17], in [18] and in [19] was inactive. Also, the AC50 in experiment [5] is 13900 nM (active); in experiment [8] it was 10000 nM (active).
